Out of some 65,000 compounds screened, about 2,100 (3.2%) showed an effect of 50% or more. The median lay at about -52%. For the sample, strong results were picked, then their nearest neighbours and some compounds at random.
tested on: Plasmodium falciparum; assay: Screen against P. falciparum Asexual Blood Stage (ABS), at 5uM; format: functional, Dd2; settings: tested at 5 uM

Compared with `CC(CNC(=O)c1cnc[nH]1)Oc1ccccc1Br` (centres undefined), `Cc1cc(CCC(=O)NCc2ncc[nH]2)ccc1Br` is lower in INHIBITION: -61.4% for the first, -116% for the second.

Going from `CC(C)N1CCC(c2cnc(-c3cncnc3)cn2)CC1` to `Cn1cc(CN2CCOC(c3cccc(-c4cncnc4)n3)C2)cn1` (centres undefined), the INHIBITION falls from -18% to -54.2%.

Compared with `COc1cccc(-c2cccc(CN3C[C@H]4CC[C@@H](C3)N(C)C4=O)c2)c1`, `COc1cccc(CN2CCCC2c2cccc(F)c2)c1OC` (centres undefined) is higher in INHIBITION: 13.1% for the first, 55.4% for the second.

First: Cc1ncc2c(n1)CN(CC(=O)Nc1ccc(Cl)cn1)CC2
Second: CCc1ncc2c(n1)CN(CC(=O)Nc1ccc(Cl)cn1)CC2
The INHIBITION of the first is lower: 6.47% for the first, 59.4% for the second.

First: CC(C)c1ncc2c(n1)CN(CC(=O)Nc1ccc(Cl)cn1)CC2
Second: CC(C)c1noc(CN2CCC(c3nc4cc(Cl)ccc4o3)CC2)n1
The INHIBITION of the first is higher: -65.1% for the first, -72.4% for the second.

Going from `CCCc1nc(N2CCCCCC2)c2c(n1)c(C)nn2CC` to `CC(=O)N1CCc2nc(N3CCCC3)nc(C)c2C1`, the INHIBITION rises from 22.2% to 53.8%.

Going from `NC(=O)C1(CCCc2ccccn2)CCCN(Cc2ccncc2)C1` (centres undefined) to `O=C(C1CCC1)N1C[C@@H]2CN(Cc3ccncc3)C(=O)[C@@H]2C1`, the INHIBITION rises from -123% to -74.3%.

Going from `CC(O)CN1CCC(CN(C)C(=O)NC2CC2)CC1` (centres undefined) to `Cc1cc(C(=O)N[C@H]2CN(CCO)C[C@@H]2C2CC2)sc1C`, the INHIBITION rises from -50.7% to 60.8%.

Compared with `CCN(CC)CC1CN(Cc2ccco2)Cc2nccn2C1` (centres undefined), `CCN(CC)CC1CN(Cc2ccc(C)s2)Cc2nccn2C1` (centres undefined) is higher in INHIBITION: -52.4% for the first, 66.7% for the second.

Compared with `CCN(CC)CC1CN(CCc2ccccc2)Cc2nccn2C1` (centres undefined), `CCN(CC)CC1CN(Cc2cccc(C#N)c2)Cc2nccn2C1` (centres undefined) is lower in INHIBITION: 58.7% for the first, -6.06% for the second.

Going from `Cc1ccc(CN2Cc3nccn3CC(CN(C)C)C2)s1` (centres undefined) to `Cc1ccc(CN2Cc3nccn3CC(Cn3cccn3)C2)s1` (centres undefined), the INHIBITION rises from -47.7% to -26.9%.

First: CCOC(=O)[C@]12CCCN(Cc3cccs3)C[C@H]1CN(CC(C)C)C2
Second: CC(C)CN1C(=O)C2(CCN(Cc3nccs3)C2)c2ccccc21 (centres undefined)
The INHIBITION of the first is higher: 14.6% for the first, -54.5% for the second.

Compared with `NC(=O)c1ccc(C(=O)N2CCCCC2Cn2cccn2)s1` (centres undefined), `CN1CCN(C(=O)CCn2nnc3ccccc32)CC(C(N)=O)C1` (centres undefined) is lower in INHIBITION: -33.2% for the first, -71.9% for the second.

Going from `O=C(c1cc(Cl)cc2cccnc12)N1CCN(CCO)CC1` to `Cc1cccnc1CN1CCN(C(=O)c2cnn(C(C)C)c2)CC1`, the INHIBITION falls from 30.3% to -15.2%.

First: COc1ccc(CN)c(OC(F)F)c1
Second: COc1ccc(-c2ccccc2CN)c(OC)c1
The INHIBITION of the first is lower: -30% for the first, 60.2% for the second.

Compared with `COc1ccc(-c2ccnc(N)c2)c(OC)c1`, `COc1cc(CN2CCCC2c2cccc(F)c2)cc(OC)c1OC` (centres undefined) is higher in INHIBITION: -90.3% for the first, 28.2% for the second.

Going from `CC(C)(C)CN1CCCC(c2nccnc2Nc2cnccn2)C1` (centres undefined) to `CCc1nnc(Nc2cccc(C3CCN(c4cnccn4)CC3)n2)s1`, the INHIBITION rises from 22.1% to 55.5%.

First: O=C(CCCc1cccs1)N1CCC(N2CCNC2=O)CC1
Second: Cc1ccc(C(=O)N(C)CCCc2cnn(C)c2)cc1N1CCNC1=O
The INHIBITION of the first is lower: -185% for the first, -86.4% for the second.

Compared with `CCO[C@H]1C[C@@H](O)C12CCN(C1CCN(c3ccccc3C)CC1)CC2`, `Cc1cc(N2CCC3(CCCN(CCO)C3=O)C2)nc2ccccc12` (centres undefined) is higher in INHIBITION: 10.7% for the first, 19.1% for the second.

Going from `CCc1ccc(C2CC(=O)Nc3cc(OC)c(NS(C)(=O)=O)cc32)o1` (centres undefined) to `COc1ccc(CN2CCCC2c2cccc(F)c2)c(OC)c1OC` (centres undefined), the INHIBITION rises from -121% to 60.2%.

Going from `Cc1nc(N2CCCC2)nc2c1CN(C(=O)N1CCOCC1)CC2` to `Cc1nc(N2CCOCC2)nc2c1CCN(C(=O)N1CCCC1)CC2`, the INHIBITION falls from -70.2% to -112%.

First: Cc1nc(N2CCOCC2)nc2c1CN(C(=O)C(C)C)CC2
Second: Cc1nc(N2CCCC2)nc2c1CN(C(=O)N(C)C)CC2
The INHIBITION of the first is higher: 56.2% for the first, -67.8% for the second.

First: Cc1nc(N2CCCC2)nc2c1CCN(C(=O)N1CCCC1)CC2
Second: Cc1noc(C)c1C(=O)N1CCCC(c2c(C)c(=O)nc3n2CCC3)C1 (centres undefined)
The INHIBITION of the first is higher: 47% for the first, -105% for the second.

First: O=C(NCC(F)F)c1cnc(C2CCCN2)cn1 (centres undefined)
Second: Cc1cnc(C(=O)N[C@H]2CN(CCS(C)(=O)=O)C[C@@H]2C2CC2)cn1
The INHIBITION of the first is higher: -41.5% for the first, -47.7% for the second.

First: CCn1cc(NC(=O)C2CCN(Cc3nc(C(C)C)no3)CC2)cn1
Second: CC(=O)N(Cc1noc(C)n1)C1CCN(Cc2cnc(C)s2)C1 (centres undefined)
The INHIBITION of the first is lower: -86% for the first, -55.6% for the second.

Compared with `Cc1ccc(CN(CCCn2ccnc2)Cc2cc(F)ccc2F)s1`, `COc1ccc(F)c(CN(CCCn2ccnc2)Cc2ccc(C)s2)c1` is lower in INHIBITION: 68.8% for the first, 39.5% for the second.

Compared with `Cc1ccc(O)c(CN(CCCn2ccnc2)Cc2ccc(C)s2)c1`, `O=C(CCc1nnc2ccccn2c1=O)NCc1ccc2c(c1)OCO2` is lower in INHIBITION: 43% for the first, -108% for the second.

Compared with `CC(C)(C)NC(=O)C1CSCN1C(=O)CCc1ccco1` (centres undefined), `COCC1Cn2nnc(-c3cnn(C)c3)c2CN1Cc1ccco1` (centres undefined) is lower in INHIBITION: -87.6% for the first, -88.9% for the second.

Going from `O[C@H]1CC[C@@H](Cc2cc(-c3ccc(F)cc3)on2)O[C@@H]1CNCC1CC1` to `O[C@H]1CC[C@@H](Cc2cc(-c3ccccc3)on2)O[C@@H]1CNCC1CC1`, the INHIBITION falls from 63.5% to 39.2%.

Going from `O[C@H]1CC[C@@H](Cc2cc(-c3ccccn3)on2)O[C@@H]1CNCC1CC1` to `Cn1cc(CN2CCc3nc(-c4ccccn4)nc(O)c3C2)cn1`, the INHIBITION rises from -70.3% to -3.83%.

Going from `COCCCNC1N=C(n2nc(C)cc2C)Nc2sc3c(c21)CCCC3` (centres undefined) to `Cc1cc(C)n(CC2CN(CCOc3ccc(C#N)cc3)CCO2)n1` (centres undefined), the INHIBITION falls from 46.7% to -114%.

Compared with `COc1ccc(NC2(C(=O)N3CCn4cncc4C3)CCCC2)cc1`, `COc1ccc(NC2(C(=O)N3CCCn4cncc4C3)CCCC2)cc1` is higher in INHIBITION: -27.6% for the first, 45% for the second.

Compared with `Cc1ccc(NC2(C(=O)N3CCn4cncc4C3)CCCCC2)cc1C`, `O=C(c1ccncc1F)N1Cc2nc(CN3CCCCC3)oc2C1` is lower in INHIBITION: 64.5% for the first, -21.6% for the second.

First: CN(C)c1cc(CNC(=O)c2cc(Cl)ccn2)ccn1
Second: Cc1cc(CN(C)C(=O)C(c2ccccc2F)N(C)C)ccn1 (centres undefined)
The INHIBITION of the first is lower: -158% for the first, -25.2% for the second.

First: Cc1cc(-c2nn3c(C(C)C)nnc3s2)on1
Second: COCC1Cn2nnc(-c3cnn(C)c3)c2CN1Cc1ccc(C)s1 (centres undefined)
The INHIBITION of the first is lower: -33% for the first, -9.62% for the second.

Going from `COCC1Cn2nnc(-c3cnn(C)c3)c2CN1Cc1cccs1` (centres undefined) to `COc1cccc(CN2CCCCCC2c2cccs2)c1OC` (centres undefined), the INHIBITION falls from 59.2% to -70.3%.

Going from `Cc1ccc(S(=O)(=O)NCCc2cccnc2)cc1C` to `CCCNC(=O)c1sccc1N(C)S(=O)(=O)c1ccc(Cl)cc1`, the INHIBITION falls from -35.5% to -84%.

Compared with `c1cc(CN2C[C@H](OCC3CCOCC3)[C@H]3COC[C@H]32)co1`, `O=C(COC[C@]12COC[C@H]1CN(C1CCC1)C2)N1CCCC1` is lower in INHIBITION: -93% for the first, -115% for the second.

Compared with `COCCNC(=O)c1sccc1N(C)S(=O)(=O)c1ccc(Cl)cc1`, `CN(C)CCNC(=O)c1sccc1N(C)S(=O)(=O)c1ccc(Cl)cc1` is higher in INHIBITION: -88.8% for the first, 64.2% for the second.

Going from `Cc1cccc(CC(=O)N2CCOCC2c2c(C)n[nH]c2C)c1` (centres undefined) to `Cc1ncsc1C(=O)N1CCC(O)(Cn2c(C)cc3ccncc32)CC1`, the INHIBITION rises from -75.3% to -64.6%.

First: CS(=O)(=O)c1ccc(CN2CCCCC2c2cccc(F)c2)cc1 (centres undefined)
Second: Fc1cccc(C2CCCN2Cc2nnnn2C2CC2)c1 (centres undefined)
The INHIBITION of the first is lower: -36.8% for the first, -26.9% for the second.

Going from `O=C(c1ccc(COc2ccc(Cl)cc2)o1)N1N=CCC1(O)C(F)(F)F` (centres undefined) to `CCc1ccc(CN(C)C(=O)C(c2ccccc2F)N(C)C)nc1` (centres undefined), the INHIBITION rises from -121% to -0.644%.

Going from `CCc1nccn1C1CCCN(C(=O)c2cnn3cccnc23)C1` (centres undefined) to `CC(C)(C)n1ncc2c1CCCC2NCc1ccc2ncccc2c1` (centres undefined), the INHIBITION rises from -64% to -1.42%.

First: O=C(N[C@H]1CN(c2nc(CO)cs2)C[C@@H]1C1CC1)C1CCCCC1
Second: Cc1nc(N)sc1C(=O)N[C@H]1CN(CCO)C[C@@H]1C1CC1
The INHIBITION of the first is higher: -26.4% for the first, -82.2% for the second.

Compared with `CSCCCN1C[C@H](NC(=O)c2ccc(CO)cc2)[C@@H](C2CC2)C1`, `Cc1ccc(C(F)(F)F)cc1C(=O)N[C@H]1CN(CCO)C[C@@H]1C1CC1` is higher in INHIBITION: 17.3% for the first, 63.9% for the second.

First: Cc1cc(C(=O)N[C@H]2CN(CCC(N)=O)C[C@@H]2C2CC2)sc1C
Second: CCc1nnc(Nc2cccc(C3CCN(C)CC3)n2)s1
The INHIBITION of the first is lower: -43.8% for the first, 6.83% for the second.

Going from `Cc1ccc(CN2CCCC3(CCCN3S(C)(=O)=O)C2)s1` (centres undefined) to `COCCC(=O)N1CCCC2(CCC(=O)N2CCOC)CC1` (centres undefined), the INHIBITION falls from -71.7% to -122%.

First: CCc1nnc(Nc2cccc(C3CCN(CC4CC4)CC3)n2)s1
Second: CN(Cc1ccco1)C1CCC12CCN(C(=O)c1ccnnc1)CC2 (centres undefined)
The INHIBITION of the first is lower: 3.36% for the first, 53.3% for the second.

Going from `Cn1ccnc1Sc1ccc(N)cn1` to `CN(Cc1cnc2ccccc2c1)C(=O)C(c1ccccc1F)N(C)C` (centres undefined), the INHIBITION rises from -78.1% to 64.4%.

Compared with `CS(=O)(=O)NC[C@]12COC[C@H]1CN(CCc1ccccc1)C2`, `CN(Cc1ccco1)C1CCC12CCN(C(=O)c1ccco1)CC2` (centres undefined) is higher in INHIBITION: -29.9% for the first, -9.15% for the second.

Going from `CN(Cc1ccco1)C1CCC12CCN(C(=O)c1ccncc1)CC2` (centres undefined) to `CC1=C[C@@H](CC#N)[C@H](C(C)C)C[C@H]1CC(=O)N1CCN(C)CC1`, the INHIBITION rises from 38.3% to 44.5%.

Compared with `CC1=C[C@@H](CC#N)[C@H](C(C)C)C[C@H]1CC(=O)N1CCN(CCO)CC1`, `CC(=O)N1CCN(C(=O)C[C@@H]2C[C@@H](C(C)C)[C@H](CC#N)C=C2C)CC1` is higher in INHIBITION: 40% for the first, 53.5% for the second.
